High-throughput results (PubChem)
This is a sample that favours compounds with a hit; in the whole collection about 7.5% have one here.
KinaseGlo FLuc – Counterscreen for Luciferase (Kinase-Glo TM) Inhibition. actives 0.28% (n = 200,000). Potency, µM (titrated, usually from 38.3 µM), usual class: inhibitors. Luciferin 4-monooxygenase (Photuris pensylvanica), Q27757. Kinase-Glo luciferase, ATP luminescence, 8 min; further: nearly all actives have a fitted effect of over 60% in size
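Substrate mix (final 50 mM imidazole pH 7.2, 50 mM KCl, 7 mM MgCl2, 10 uM ATP, 0.01% Tween 20, 0.05% BSA) plus pin-tool compound, then Kinase-Glo detection mix; 8 min ambient, luminescence read.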
FLuc modulator – qHTS profiling assay for firefly luciferase inhibitor/activator using purifed enzyme and Km concentrations of substrates (counterscreen for miR-21 project). Luciferin 4-monooxygenase (Photinus pyralis), P08659. actives 6.9% (n = 360,000). purified FLuc, Km substrates, luminescence inhibition. Potency, µM (titrated, usually from 57.5 µM), most hits filed as inhibitors; further: nearly all actives have a fitted effect of over 55% in size
Target sequence (P08659 whole entry, looked up): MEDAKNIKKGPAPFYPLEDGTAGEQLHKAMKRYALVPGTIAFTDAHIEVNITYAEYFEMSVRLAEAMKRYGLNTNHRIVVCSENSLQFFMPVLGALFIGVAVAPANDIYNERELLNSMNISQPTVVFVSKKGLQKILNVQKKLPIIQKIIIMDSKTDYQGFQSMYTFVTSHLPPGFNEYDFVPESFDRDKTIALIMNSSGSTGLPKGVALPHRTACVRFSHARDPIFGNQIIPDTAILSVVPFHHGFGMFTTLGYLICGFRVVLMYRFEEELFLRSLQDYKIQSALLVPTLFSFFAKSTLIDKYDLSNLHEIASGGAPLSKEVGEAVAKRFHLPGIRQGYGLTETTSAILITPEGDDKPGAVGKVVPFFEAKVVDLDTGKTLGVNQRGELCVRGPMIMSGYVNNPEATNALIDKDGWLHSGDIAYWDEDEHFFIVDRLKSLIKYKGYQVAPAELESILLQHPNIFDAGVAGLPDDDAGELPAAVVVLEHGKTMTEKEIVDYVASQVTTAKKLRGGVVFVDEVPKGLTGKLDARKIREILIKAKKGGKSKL
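Purified P. pyralis luciferase (10nM final) with 10uM D-luciferin and 10uM ATP (Km levels) in 50mM Tris acetate pH 7.5, 10mM Mg acetate, 0.01% Tween-20, 0.05% BSA; qHTS 6-point titration, ~60 µM downward; luminescence read.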
ELG1 genotoxic – qHTS screen for small molecules that induce genotoxicity in human embryonic kidney (HEK293T) cells expressing luciferase-tagged ELG1. HEK293T ELG1-luciferase reporter, luminescence, 16 h. Potency, µM (doses to about 46 µM), hits mostly activators. actives 1.3% (n = 330,000); further: nearly all actives have a fitted effect of over 60% in size
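After overnight (16 hr) compound treatment at 37 °C, ELG1-luciferase HEK293T cells were lysed with ONE-Glo; luminescence quantified 30 min later at room temperature.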
SMN2 splice up – qHTS Assay for Enhancers of SMN2 Splice Variant Expression; HEK293 SMN2-luciferase splicing reporter, luminescence, 30-36 h; Potency, µM (series often up to 46.1 µM), usual class: activators; actives 2.8% (n = 210,000); AID 1458, 2008; further: nearly all actives have a fitted effect of over 55% in size
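HEK293 cells carry an SMN2 minigene-luciferase reporter in which exon 7 inclusion puts luciferase in frame. Cells were seeded at 2000 cells/well, attached for 10-12 hours, then exposed to compounds for 30-36 hours at 37C before ONE-Glo luminescence.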
Rab9 prom act – qHTS Assay for Rab9 Promoter Activators. Huh7 Rab9 promoter-luciferase reporter, luminescence, 24 h. Potency, µM (top dose mostly 9.22 µM), usual class: activators. actives 2.8% (n = 320,000); further: nearly all actives have a fitted effect of over 60% in size
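Quantitative HTS format; Huh7 Rab9-luciferase reporter cells (1500/well) receive compound 2 h post-plating, incubate 24 h at 37 °C, then get luciferase reagent for 10 min before luminescence reading.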
NPC1 promoter act – qHTS Assay for NPC1 Promoter Activators | Huh7 NPC1 promoter luciferase reporter, 24 h | Potency, µM (highest dose often 9.22 µM), hits mostly activators | actives 2.4% (n = 320,000) | AID 485313, 2010; further: nearly all actives have a fitted effect of over 60% in size
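Readout is luciferase luminescence, reflecting NPC1 promoter activation in stably transfected Huh7 cells after 24 h compound exposure at 37 °C in reduced-serum medium with 10% FBS.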
Hits are given with their value; n = inactive; u = inconclusive; x = no result shown; [ ] = dose if it differs, or a comment. The call rests on the fitted dose curve; in most records, active means well fitted curve in the direction sought with a large enough effect; inconclusive means small, poorly fitted or top-dose-only effect, or another doubt; inactive means no such curve, though single readings can be large; an effect the other way counts as inactive or inconclusive.

SMILES | KinaseGlo FLuc | FLuc modulator | ELG1 genotoxic | SMN2 splice up | Rab9 prom act | NPC1 promoter act
CC1CCc2c(C(=O)Nc3ccccn3)csc2C1 (centres undefined) | x | 2.1µM | u | x | 3.2µM | 3.5µM
CC(=O)c1ccc(NC(=O)CSc2ccc(-c3sc(C)nc3C)nn2)cc1 | x | 13.5µM | n | x | n | n
Cc1ccc2sc(NC(=O)CSc3nc(C)cc(C)c3C#N)nc2c1 | n | 3.8µM | u | 2.5µM | n | u
COc1ccc(/C=N\NC(=O)C2COc3ccccc3O2)cc1O (centres undefined) | x | 24µM | n | x | n | n
COc1ccc2c(=O)c(C(=O)NCCc3ccccc3)c[nH]c2c1 | x | 16.9µM | n | x | u | u
CC1=NN(c2ccccc2)C(=O)C1C(=O)c1ccccc1 (centres undefined) | n | n | n | n | n | n
Cc1ccc2oc(C(=O)N3CCCCCC3)c(C)c2c1 | x | 15µM | 18µM | x | x | 2.2µM
Cc1ccc(S(=O)(=O)N/N=C\c2ccc3c(c2)OCO3)cc1C | x | n | n | x | n | n
COc1ccc(CCC(=O)NNC(=O)c2ccc(OC)cc2)cc1 | x | n | n | x | n | n
CCC1CN(C(=O)N2CCC(C(=O)NCc3ccco3)CC2)c2cc(C)ccc2O1 (centres undefined) | x | n | n | x | n | n
Cc1ccccc1CCNC(=O)c1ccc2c(c1)nc1n2CCCCC1 | x | 0.54µM | x | x | x | x
O=C(COC(=O)CNS(=O)(=O)c1ccc(F)c(F)c1F)NCCc1ccccc1 | x | 5.36µM | u | x | u | u
CN(C)N=Nc1ccc(S(N)(=O)=O)cc1 | n | n | n | x | n | n
CCOC(=O)c1ccc(NC(=O)c2oc3c(c2C)-c2nn(Cc4ccccc4Cl)cc2CC3)cc1 | x | n | x | x | x | x
CCCCC(=O)OCc1c(-c2ccccc2)ncc2ccccc12 | x | n | n | x | n | n
CCC(=O)OCC(=O)C1(OC(=O)CC)C(C)CC2C3CCC4=CC(=O)C=CC4(C)C3(Cl)C(O)CC21C (centres undefined) | n | x | x | n | x | x
Cc1cccc(CSc2cn(CC(=O)N3CCOCC3)c3ccccc23)c1 | n | 15µM | u | u | u | u
O=C(N/N=C/c1cccc(Br)c1)c1ccc(Cn2cc(Br)cn2)o1 | n | 13µM | n | n | n | n
CCN(CC)S(=O)(=O)c1nnc(NC(=O)c2ccco2)s1 | x | 26.9µM | n | x | n | n
COC(=O)N1N=C(c2ccc(Br)cc2)CC1(O)C(F)(F)F (centres undefined) | n | 10.7µM | u | 15.8µM | u | 3.55µM
Nn1c(SCc2ccccc2F)nnc1-c1cccnc1 | x | u | u | x | 2.24µM | u
COc1ccc(C(=O)c2c3ccccc3[n+]([O-])n2Cc2ccc(C(N)=O)cc2)cc1 | x | u | n | x | n | n
COCCN1CC(C(=O)N2CCC(Oc3ccccc3OC)CC2)CCC1=O (centres undefined) | x | n | n | x | n | n
Nn1c(SCc2cccc(F)c2)nnc1-c1cccnc1 | x | n | n | x | n | n
O=C(O)CSC(=S)N1CCCC1 | x | n | n | x | n | n
SMILES | KinaseGlo FLuc | FLuc modulator | ELG1 genotoxic | SMN2 splice up | Rab9 prom act | NPC1 promoter act
CC1=NN(c2ccc(Cl)cc2)C(=O)C1 | n | n | n | n | n | n
COc1ccc2cc3cc(C(=O)N4CCN(C5CCCCC5)CC4)oc3nc2c1 | x | n | n | x | n | n
O=C1NC(=Nc2ccccc2)S/C1=C\C=C\c1ccco1 | n | 19µM | u | 14µM | n | n
CCC(C)Nc1nc(-c2c[nH]c3ccccc23)cs1 (centres undefined) | x | 13µM | n | x | n | n
COc1ccc(C)cc1S(=O)(=O)N1CCCC(C(=O)N2CCOCC2)C1 (centres undefined) | x | n | n | x | n | n
C=CCSc1nnc(-c2ccc(Cl)cc2Cl)o1 | n | 1.3µM | u | u | 0.45µM | 0.71µM
O=C(NCCCN1CCCC1=O)c1cn(-c2ccccc2)nc1-c1ccccc1 | x | 10.7µM | n | x | n | n
O=C(OCc1ccc([N+](=O)[O-])cc1)c1ccc2ccccc2n1 | x | n | n | x | n | n
CC(=O)NC(CC(=O)Nc1ccc(S(=O)(=O)NC2=NCCCCC2)cc1)c1ccccc1 (centres undefined) | x | n | n | x | n | n
CCOC(=O)C1=C(O)C(=O)N(Cc2ccccc2)CC1 | x | n | n | x | n | n
COc1ccc(-c2cc(-c3ccc4c(c3)NC(=O)CO4)nc3c2COc2ccc(C)cc2-3)cc1 | x | u | x | n | x | x
CSc1ccc(CNC(=O)C2CCC(=O)N(CCc3cccc(F)c3)C2)cc1 (centres undefined) | x | n | n[9.26 µM] | x | n | n
COc1ccc2nc(SCC(=O)Nc3ccc4[nH]c(=O)[nH]c4c3)[nH]c2c1 | x | 15µM | n | x | n | n
COc1ccc(NS(=O)(=O)c2cc3[nH]c(=O)c(=O)[nH]c3cc2C)cc1OC | x | n | x | x | x | x
O=C(Nc1nc2ccccc2s1)C1CCCO1 (centres undefined) | n | 15µM | 5.8µM | 13µM | u | 1.1µM
